# Sampled rows, rich in hits. Any-hit rate of the full collection: about 5.9%.
# ATXN2 expr inh: Primary qHTS for Inhibitors of ATXN expression; hit rate 0.72% among 360,000; HEK-293 ATXN2-luciferase reporter, luminescence, 24 h; Potency, µM (titrated, usually from 57 µM), for inactives: top-dose activity change, negative = inhibition, hits mostly inhibitors; also: % is scaled to controls: 0 for no effect and ±100 for the full control effect; nearly all actives have a fitted effect of over 55% in size
#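 ATXN2-luciferase reporter cells (luciferase flanked by upstream and downstream ATXN2 gene portions) were treated 24 h at 37 °C with compounds at up to 57 uM. SteadyGlo luminescence gave expression; GF-AFC fluorescence gave viability.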
# ATXN viability: Viability Counterscreen for Primary qHTS for Inhibitors of ATXN expression | Potency, µM (titrated, usually from 56.7 µM), most hits filed as cytotoxic | hit rate 0.49% among 400,000 | S2 cells (HEK-293 line with an ATXN2-luciferase reporter) viability, CellTiter-Fluor protease fluorescence, 24 h; also: nearly all actives have a fitted effect of over 40% in size
# KB-V1 cytotox: qHTS assay for MDR1-selective chemotherapeutics: Primary screen using the drug-selected MDR subline cells KB-V1; KB-V1 MDR cells viability, CellTiter-Glo, 72 h; Potency, µM (series often up to 46.1 µM), actives largely listed as cytotoxic; hit rate 3.4% among 400,000; AID 1347076, 2019; also: % is scaled to controls: 0 for no effect and ±100 for the full control effect; nearly all actives have a fitted effect of over 60% in size
#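 Cytotoxicity toward P-gp-expressing KB-V1 cells was determined as loss of CellTiter-Glo luminescence after 72 h at 37 degrees C. Compounds were tested in quantitative HTS format across a concentration range, with curves fitted to normalized data.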
# KB-3-1 tox: qHTS assay for MDR1-selective chemotherapeutics: Primary screen using the parental adenocarcinoma cell KB-3-1; KB-3-1 viability, CellTiter-Glo ATP luminescence, 72 h; Potency, µM (top dose mostly 46.1 µM), usual class: cytotoxic; hit rate 1.4% among 400,000; also: % is scaled to controls: 0 for no effect and ±100 for the full control effect; nearly all actives have a fitted effect of over 60% in size
#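 Parental KB-3-1 viability, qHTS format: 72 h compound exposure, 37 °C; CellTiter-Glo; media-only wells and DMSO plates as controls; concentration-effect fits on corrected data.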
# TGFb SMAD3 inh: qHTS for Inhibitors of TGF-b | HepG2 CAGA-GFP TGF-b/SMAD3 reporter, GFP fluorescence, 18 h; TGF-beta stimulated, 500 pg/mL final | Potency, µM (top dose mostly 46.1 µM), for inactives: top-dose activity, negative = inhibition, usual class: inhibitors | hit rate 1.2% among 410,000; also: % is scaled to controls: 0 for no effect and ±100 for the full control effect; nearly all actives have a fitted effect of over 65% in size
#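 Per well, imaged GFP fluorescence of HEPG2 CAGA-GFP cells gives the signal; cells get compound, then TGF-beta (500 pg/mL final), 18 h at 37 degrees C; %Activity versus -TGF-beta and +DMSO controls.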
# HepG2 viability: qHTS for Inhibitors of TGF-b: Cytotox Counterscreen; hit rate 0.76% among 410,000; HepG2 CAGA-GFP viability, ATP luminescence, 18 h; Potency, µM (titrated, usually from 46.1 µM), without a hit: top-dose activity change, negative = cytotoxicity, usual class: cytotoxic; AID 588856, 2011
#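 HepG2 CAGA-GFP cells (1000/well, DMEM with 1% FBS) received compound, then TGF-beta at 500 pg/mL final, and were incubated 18 hours at 37 degrees C. Viability was read by CellTiter-Glo luminescence. Media-only wells were set as complete cell-killing and DMSO as no toxicity.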
# * hit, by the source's call; i = inactive; ? = inconclusive; · = no result shown; ! = not confirmed by another sample; [ ] = dose if it differs, or a comment. Calls follow the shape of the dose curve; as a rule, active = well fitted curve in the direction sought with a large enough effect; inconclusive = small, poorly fitted or top-dose-only effect, or another doubt; inactive = no such curve, though single readings can be large; an effect the other way counts as inactive or inconclusive. Potency is read from the fitted curve at half-maximal effect.
SMILES,ATXN2 expr inh,ATXN viability,KB-V1 cytotox,KB-3-1 tox,TGFb SMAD3 inh,HepG2 viability
CC(Oc1ccc(Br)cc1)C(=O)N(Cc1nc(-c2ccccc2)no1)C(C)C (stereo unspecified),·,·,·,·,?,-27.1%
O=C(NCNC(=O)N[C@H]1C(=O)NC(=O)N1CO)N[C@H]1C(=O)NC(=O)N1CO,·,i,·,·,·,·
CC(=CCCC1=CCC(C2=CC(=O)OC2O)OC1O)CCC1=C(C)CCCC1(C)C (stereo unspecified),-5.8%,·,·,·,·,·
C[C@]12CCC(=O)C[C@@H]1CC[C@@H]1[C@@H]2CC[C@]2(C)[C@@H](O)CC[C@@H]12,-2.7%,i,16.4µM*,i,-7.3%,-16.6%
O=S(=O)(CC1CS1)c1ccc(Oc2ccccc2)cc1 (stereo unspecified),-7.2%,·,·,·,·,·
CC(=O)[C@@H]1CC[C@@H]2[C@@H]3CCC4=CC(=O)CC[C@@]4(C)[C@H]3CC[C@]21C,·,i,·,·,·,·
N#CC(C#N)=NNc1ccc([N+](=O)[O-])cc1,0.0%,14.1µM*,i,i,?,-52.1%
COc1ccc(-[n+]2c(-c3ccccc3)cc(-c3ccccc3)cc2-c2ccccc2)cc1,?,?,i,7.31µM*,?,-36.1%
Cc1cccc(N(C)S(=O)(=O)c2cc(-c3cnc(C4CC4)o3)ccc2C)c1,2.9%,i,i,i,?,-31.5%
C[C@@H]1[C@H](O)[C@@H](C)C=CC=CCCC=CC=CC=CC=C[C@H](O[C@H]2O[C@@H](C)[C@H](O)[C@@H](N)[C@@H]2O)CC2O[C@](O)(C[C@@H](O)[C@H](O)CC[C@@H](O)C[C@@H](O)C[C@@H](O)CC(=O)O[C@H]1C)C[C@H](O)[C@H]2C(=O)O,9.8%,i,·,·,·,·
C[C@]12CC[C@H]3[C@@H](CCC4=CC(=O)CC[C@@H]43)[C@@H]1CC[C@@H]2OC(=O)CCc1ccco1,-9.3%,i,·,·,·,·
CCc1ccc(-n2c(=O)c3sc4ccccc4c3n(CC(=O)NC3CCCC3)c2=O)cc1,0.1%,?,i,i,0.6%,-2.4%
Cc1cc(Cl)ccc1C(=O)C1CCCN(Cc2ccon2)C1 (stereo unspecified),-15.9%,i,16.4µM*,i,0.5%,-12.3%
Cc1ccc(NC(=O)COC(=O)/C=C/c2ccco2)cc1S(=O)(=O)N(C)C,0.9%,i,i,i,?,-7.0%
CC12CC[C@H]3[C@@H](CCC4(O)C[C@H](O)CCC34/C=N/NC(=O)c3ccccc3O)C1(O)CCC2C1=CC(=O)OC1 (stereo partly specified),?,i,?,?,?,-53.3%
C[N+](C)(C)CC1CCCC(C[N+](C)(C)C)C1=O (stereo unspecified),?,?,?,?,12.6µM*,-84.4%
COc1cc(C(=O)NCCSc2c(-c3ccccc3)[nH]c3ccccc23)cc(OC)c1OC,?,?,?,?,?,-13.9%
Cc1cc(O)c2c(c1)C(=O)C13C(=C2O)C(=O)[C@H]2[C@@H](O)[C@@H]1[C@H]1[C@H](O)[C@@H]3C(=O)C3=C(O)c4c(O)cc(C)cc4C(=O)C312 (stereo partly specified),4.2%,?,i,9.2µM*,?,-68.4%
OC(COCc1ccc(Cl)cc1)CN1CC=C(c2ccccc2)CC1 (stereo unspecified),-20.3%,?,?,?,?,28.2µM*!
CC(C)CCn1c(=O)c(C(=O)Nc2ccccc2S(N)(=O)=O)c(O)c2ccccc21,-37.0%,i,2.91µM*,3.66µM*,20µM*,-16.4%
COC12C(COC(N)=O)C3=C(C(=O)C(C)=C(N)C3=O)N1CC1C2N1C (stereo unspecified),6.31µM*,?,?,?,-29.2%,-66.3%
Cc1ccc(C(=O)COC(=O)c2cccc(NC(=O)c3ccc(Br)cc3)c2)cc1,9.9%,?,?,i,1.8%,-16.9%
Cc1cccc(OCC(=O)Nc2cc(-c3ccccc3F)nn2-c2ccccc2)c1,-23.3%,?,i,i,1.3%,-4.0%
CCC12CN3CCN(CC(C3)/C1=N/NC(=O)c1ccncc1)C2,-11.0%,i,i,i,1.12µM*,8.1%
COc1ccccc1CNC(=O)CCS(=O)(=O)c1ccc2c(c1)oc(=O)n2C,0.7%,i,i,?,-6.9%,-35.0%
SMILES,ATXN2 expr inh,ATXN viability,KB-V1 cytotox,KB-3-1 tox,TGFb SMAD3 inh,HepG2 viability
O=[N+]([O-])c1cccc(CCl)c1,0.6%,i,i,i,3.7%,-24.6%
CC12CCC(=O)C=C1CC(N1CC1)C1C2CCC2(C)C(O)CCC12 (stereo unspecified),-34.7%,i,?,?,6.4%,2.2%
COc1cccc(N2CCN(C(=O)Cn3c(=O)oc4ccccc43)CC2)c1,-8.9%,i,i,i,-2.3%,-23.9%
Cc1ccc(-n2nc3c(=O)n(CC(=O)NCC(C)c4ccccc4)nc(C)c3c2C)cc1 (stereo unspecified),-27.3%,?,i,i,-26.5%,-13.2%
CN(C)C1(CNC(=O)Nc2ccc(Cl)c(Cl)c2)CCCCC1,?,?,i,i,?,15.8µM*
COCCCn1c(N)c(C(=O)NCCC(C)C)c2nc3ccccc3nc21,-36.1%,·,23.1µM*,?,?,-100.3%
O=C(Nc1nccs1)C(Cl)(Cl)Cl,-11.6%,i,i,i,2.4%,-6.8%
CCn1nc(/C=C/c2ccccc2)nc2c(=O)n(C)c(=O)nc1-2,?,·,?,4.11µM*,0.398µM*,0.891µM*
CCCCCn1c(N)c(C(=O)NCc2cccs2)c2nc3ccccc3nc21,-16.8%,i,13µM*,?,-8.3%,-3.0%
CCCCCCn1c(N)c(C(=O)NCCN2CCOCC2)c2nc3ccccc3nc21,-15.4%,i,?,?,15.8µM*,-88.9%
O=S(=O)(O)C(F)(F)C(F)(F)C(F)(F)C(F)(F)C(F)(F)C(F)(F)C(F)(F)C(F)(F)F,14.8%[116 µM],?,·,·,·,·
O=c1oc2ccccc2c(O)c1Cc1c(O)c2ccccc2oc1=O,-6.7%,i,·,·,·,·
CN[C@]1(c2ccccc2Cl)CCCCC1=O,·,i,·,·,·,·
C[C@]12CCC3C(CC[C@@H]4CC(=O)CC[C@]34C)C1CC[C@@H]2O (stereo partly specified),-12.4%,i,?,i,0.6%,-3.6%
CCCOP(=O)(OCCC)C(Nc1cccc(C(F)(F)F)c1)c1ccc(C)cc1 (stereo unspecified),-16.1%,i,11.6µM*,?,?,-17.2%
Nc1c(C(=O)Nc2ccc(Cl)cc2)sc2nc3c(cc12)N1CCC3CC1,-6.1%,·,7.31µM*,i,3.6%,-40.3%
O=C(c1ccc2nc3ccc(Cl)cc3c(=O)n2c1)N1CCC2(CC1)OCCO2,2.3%,i,20.6µM*,i,-26.6%,-6.8%

# Screening data as filed in PubChem BioAssay.
